Assay outcomes: PubChem BioAssay, National Center for Advancing Translational Sciences (NCATS)
TRPV1 ag: human TRPV1 agonism; Q8NER1; TRPV1-expressing cells, Fluo-8 calcium influx, agonist mode; activation, % at 8.33 µM; hit rate 0.19% among 320,000; AID 540275; in the data active = activation above about 80%; inconclusive = between about 30% and that limit; note: 0% is about no effect
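Fluo-8 calcium influx in TRPV1-expressing cells, kinetic read (ex 480/em 520 nm). Compound added and read 3 min for agonist activity, followed by capsaicin at EC20 final and 2 min further read for enhancement.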
KCNH2 WT inh: inhibitors of human wildtype KCNH2 potassium channel; U2OS, BacMam KCNH2, thallium flux FluxOr; active compounds read low; Q12809; hit rate 0.37% among 340,000; activity change, % at 1.84 µM;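 active = maximum activity change below -70%; inconclusive = maximum activity change between -70% and -50%; inactive = maximum activity change above -50%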; note: % is set by controls: 0 for no effect and ±100 for the full control effect
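U2OS cells were transduced with wild-type KCNH2 virus (2.03 x 10^8 / mL) for 4 h at room temperature, then cultured overnight at 37 C. Thallium flux was read with FluxOr dye. Rate constants were normalized to DMSO controls.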
TRPV1 potentiator: potentiators of human vanilloid receptor 1 (TRPV1); Q8NER1; TRPV1-expressing cells, Fluo-8 calcium influx, capsaicin EC20 potentiation; potentiation, % at 8.33 µM; hit rate 0.02% among 320,000; in the data active = potentiation above about 80%; inconclusive = between about 30% and that limit; note: 0% is about no effect
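Fluo-8 calcium influx in TRPV1-expressing cells, kinetic read (ex 480/em 520 nm). Compound added and read 3 min for agonist activity, followed by capsaicin at EC20 final and 2 min further read for enhancement.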
p53 reactivation: mutant p53 re-activation in reporter cells | H1299 p53-A138V BP100-luciferase reporter, luminescence, 24 h | Potency, µM (top dose mostly 92.2 µM), inactives show at the highest dose activity change, positive = activation, hits mostly activators | hit rate 0.063% among 320,000; active = well fitted activation curve with a large enough effect; inconclusive = small, poorly fitted or top-dose-only effect; inactive = no such curve, though single readings can be large or run the other way; note: potency is the fitted concentration of half-maximal effect; % of control where 0% means no effect; nearly all actives have a fitted effect of over 45% in size
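H1299 (p53-null), stable ts p53-A138V + BP100-Luc; 1000 cells/well, Opti-MEM/10% FBS; cpd 4 pt, 1:5; 24 h, 37 deg C, 5% CO2; detection reagent 10 min RT; luminescence.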
KCNH2 3.1 inh: blocks the human KCNH2 3.1 channel isoform; U2OS KCNH2 3.1, thallium flux FluxOr; active compounds read low; activity change, % (tested at about 1.8 µM); hit rate 0.95% among 340,000; AID 720553;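 active = maximum activity change below -70%; inconclusive = maximum activity change from -70% to -50%; inactive = maximum activity change above -50%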;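 note: thallium influx rate constant from kinetic fluorescence after stimulation buffer; % is set by controls: 0 for no effect and ±100 for the full control effect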
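Virally transduced U2OS (3.1 isoform, 4 h infection in dark at RT) → overnight 37 C → FluxOr + Red40 in HBSS/HEPES, 45 min → stimulation buffer, 2 min kinetic read → rate constant vs DMSO controls.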
ClpP mod: qHTS Assay for Activators of ClpP; ATP-dependent Clp protease proteolytic subunit (Bacillus subtilis (strain 168)), P80244; purified B. subtilis ClpP, FRET peptide cleavage, 20 min; Potency, µM (highest dose often 57.5 µM), without a hit: top-dose activity change, negative = active; hit rate 1.9% among 340,000; AID 651965, 2013; active = well fitted falling curve with a large enough effect; inconclusive = small, poorly fitted or top-dose-only effect; inactive = no such curve, though single readings can be large or run the other way; note: potency is the fitted concentration of half-maximal effect; the source files actives as falling curves though it sought activators and does not explain the sign; nearly all actives have a fitted effect of over 65% in size
Target sequence (P80244 whole entry, looked up): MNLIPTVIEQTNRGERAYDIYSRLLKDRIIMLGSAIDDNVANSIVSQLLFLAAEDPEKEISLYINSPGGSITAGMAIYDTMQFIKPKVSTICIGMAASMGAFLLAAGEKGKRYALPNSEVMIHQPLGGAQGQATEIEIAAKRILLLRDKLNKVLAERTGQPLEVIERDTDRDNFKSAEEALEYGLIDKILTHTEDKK
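FRET quenching reversal measured ClpP activation: 10 microg/mL B. subtilis ClpP at pH 8 with the FRET-FV decapeptide, read at 430 nm after 320 nm excitation. The 20-min minus 0-min signal was scaled between DMSO/no-enzyme wells and ADEP (5.8 microM final).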
* hit, by the source's call; ? = inconclusive; nt = not tested or not shown. Sampled rows, rich in hits. Any-hit rate of the full collection: about 2.6%.

SMILES	TRPV1 ag	KCNH2 WT inh	TRPV1 potentiator	p53 reactivation	KCNH2 3.1 inh	ClpP mod
Cc1ccc(-n2nc3c(c2NC(=O)c2ccc4c(c2)OCO4)CS(=O)(=O)C3)cc1	-1	-3	-13	-6%	-6	-3%
Cc1ccc(S(=O)(=O)NCCC(=O)N2CCC(Cc3ccccc3)CC2)cc1	26	-5	-15	1%	-25	1%
CCOc1cc(S(=O)(=O)N(CC)CC)c(OCC)cc1-n1cnnn1	9	-12	-7	-4%	1	16µM*
COc1cc2c(cc1NC(=O)c1cc(-c3ccncc3)nc3ccccc13)oc1ccccc12	-4	-6	7	-5%	nt	-25%
CCn1c(C)nc2cc(C(=O)NNS(=O)(=O)c3ccccc3F)ccc21	-5	6	-12	?	2	3.2µM*
CC(C(=O)N(C)Cc1ccccc1)N1CCN(C/C=C/c2ccccc2)CC1 (configuration not stated)	3	15	-5	3%	-96*	nt
O=c1ccc(/C=C/c2ccccc2)nn1Cc1ccc(Cl)cc1Cl	1	-2	7	0%	-14	28µM*
Cc1ccc(-c2oc3ncnc(N)c3c2-c2ccc(C)cc2)cc1	-4	-24	14	15%	-4	28µM*
CC(=O)Nc1ccc2nc(SCCOc3ccccc3Cl)sc2c1	nt	nt	nt	nt	nt	1%
O=C(Nc1cccc(C(=O)N2CCN(c3cccc(Cl)c3)CC2)c1)c1nsc2ccccc12	nt	nt	nt	nt	nt	-8%
COc1ccc(OCc2ccc(-c3nc(C#N)c(N4CCC(C(N)=O)CC4)o3)o2)cc1	nt	nt	nt	nt	nt	35µM*
Nc1nc(-c2cccnc2)nn1S(=O)(=O)c1ccccc1	nt	5	nt	nt	22	35µM*
COc1ccccc1N1CCN(Cc2cc(=O)c(OCC(=O)Nc3ccccc3)co2)CC1	-5	0	6	-7%	4	25µM*
O=C(NCc1ccccc1Cl)c1ccc(CSCc2cccc(F)c2)o1	nt	nt	nt	nt	nt	-2%
Cc1ccc(-c2nnc(-c3ccc4ccccc4c3)o2)cc1	nt	-10	nt	nt	11	14µM*
Cc1cc(N2CCC(C)CC2)nc2ccc(NC(=O)CCC(=O)N3CCN(c4ccccc4F)CC3)cc12	nt	nt	nt	nt	nt	4%
Cc1nc(NC(=S)NC(=O)c2ccco2)sc1C(=O)N(C)C	-1	-123*	2	27%	3	0%
COc1ccc(/C=C(\NC(=O)c2ccc([N+](=O)[O-])cc2)C(=O)NCCN2CCOCC2)cc1	3	-118*	-10	-3%	-78*	nt
COc1ccc(CCNC(=O)C2CC3Cn4c(nc5cc(Cl)c(Cl)cc54)C3N2C)cc1 (configuration not stated)	0	-252*	7	-6%	-13	1%
CC1(C)CC(=O)C2=C(C1)Nc1ncnn1C2c1ccccn1 (configuration not stated)	-2	4	0	-4%	1	-11%
O=C1Cc2ccccc2C1=C1C=c2ccccc2=C1	nt	nt	nt	nt	nt	-3%
Cc1ccc2nccc(/C=C/c3ccc(N(C)C)cc3)c2c1	nt	nt	nt	nt	nt	0%
O=C(CSc1ccccc1C(=O)O)NC1CCCCCC1	2	-4	-3	3%	9	nt
COc1ccccc1-c1cn[nH]c1-c1ccc(OCc2ccc(F)cc2)cc1O	-4	-2	15	-13%	2	-13%
CCCOc1ccc(-c2nnc(-c3cccs3)o2)cc1	?	-5	-9	nt	-16	10µM*
SMILES	TRPV1 ag	KCNH2 WT inh	TRPV1 potentiator	p53 reactivation	KCNH2 3.1 inh	ClpP mod
COc1ccc(Cl)cc1NC(=O)CSC1=Nc2ccccc2C2=NC(CC(=O)NCc3ccc4c(c3)OCO4)C(=O)N12 (configuration not stated)	nt	nt	nt	nt	nt	-9%
Nc1ncnc2c1C1(CCCCC1)Cc1ccccc1-2	2	-3	4	0%	10	16µM*
CCOC(=O)Cn1c(=O)n(C2CCCCC2)c2nc(-c3c(F)cccc3Cl)nc(C(N)=O)c21	nt	nt	nt	nt	nt	4%
CCC(=O)N(CCC(Cc1ccccc1)c1ccc2c(c1)OCO2)Cc1ccccc1F (configuration not stated)	?	2	-10	9%	-79*	1%
O=C(CCn1c(=O)c2sccc2n(Cc2cc(=O)n3ccccc3n2)c1=O)NCc1ccco1	-4	-30	13	-2%	8	28µM*
O=C(CCC(=O)N1Cc2ccccc2Oc2ncccc21)NCc1ccccc1Cl	nt	nt	nt	nt	nt	-7%
COc1ccc(NS(=O)(=O)c2cc(NC(=O)c3ccc(C)s3)ccc2N2CCOCC2)cc1	88*	-2	17	-5%	-10	nt
COc1ccc(CNC(=O)c2ccc3c(c2)NC(=O)C(CS(=O)(=O)Cc2ccccc2Cl)N3)cc1 (configuration not stated)	nt	nt	nt	nt	nt	-27%
O=C(Nc1ccccc1N1CCN(C(=O)c2ccccc2)CC1)c1cc(Br)ccc1Cl	?	?	-5	-1%	-92*	-12%
CCCCCn1nnnc1C1(C)CCC(=O)N1Cc1ccco1 (configuration not stated)	nt	nt	nt	nt	nt	0%
Cc1oc(C)c(C(=O)O)c1COc1ccc(C(=O)O)cc1	1	-5	18	nt	19	-10%
COc1cccc(COC(=O)c2nn(-c3ccccc3)nc2N)c1	9	-184*	-3	17%	nt	4%
Cn1ncc(Cl)c1C(=O)N1CCN(c2ccccc2)CC1	0	-5	2	9%	2	1%
CCC(C)[C@H](N)c1cn([C@@H](Cc2cc3ccccc3[nH]2)C(=O)N2CCNCC2)nn1 (some centres not stated)	-1	-252*	-6	1%	42	1%
Cc1c(CC(=O)NCc2ccccc2Cl)c(=O)oc2cc(O)ccc12	nt	nt	nt	nt	nt	4%
CC1(C(=O)NCc2ccccc2)CN(S(C)(=O)=O)CC(=O)N1Cc1cccs1 (configuration not stated)	nt	nt	nt	nt	nt	0%
CC(C)(C)CC(C)(C)N=C1Nc2cc(Cl)c(Cl)cc2N[C@]12C[C@H]1CCCC(=O)N3CC[C@@H](C2)[C@@H]13	nt	nt	nt	nt	nt	-4%
